Shown are actives, neighbours in structure and some others; about 32% of the full set was active somewhere.
CYP2C19 inhib: human CYP2C19 inhibition; CYP2C19 Supersomes, luciferin-H EGE luminescence, 30 min; inhibition, % at 5 µM; hit rate 21% among 96,000; AID 778;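 active = CYP2C19 inhibition above a set limit at 5 µM in the primary screen, cut at about 50% in these data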
CYP2C9 inh: inhibitors of human CYP2C9. CYP2C9 Supersomes, luciferin-H conversion, luminescence. inhibition, % at 5 µM. hit rate 20% among 96,000. AID 777;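 active = blocking of liver enzyme CYP2C9 beyond about 50% at 5 µM, limit read from the data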
Target sequence (P11712 whole entry, looked up): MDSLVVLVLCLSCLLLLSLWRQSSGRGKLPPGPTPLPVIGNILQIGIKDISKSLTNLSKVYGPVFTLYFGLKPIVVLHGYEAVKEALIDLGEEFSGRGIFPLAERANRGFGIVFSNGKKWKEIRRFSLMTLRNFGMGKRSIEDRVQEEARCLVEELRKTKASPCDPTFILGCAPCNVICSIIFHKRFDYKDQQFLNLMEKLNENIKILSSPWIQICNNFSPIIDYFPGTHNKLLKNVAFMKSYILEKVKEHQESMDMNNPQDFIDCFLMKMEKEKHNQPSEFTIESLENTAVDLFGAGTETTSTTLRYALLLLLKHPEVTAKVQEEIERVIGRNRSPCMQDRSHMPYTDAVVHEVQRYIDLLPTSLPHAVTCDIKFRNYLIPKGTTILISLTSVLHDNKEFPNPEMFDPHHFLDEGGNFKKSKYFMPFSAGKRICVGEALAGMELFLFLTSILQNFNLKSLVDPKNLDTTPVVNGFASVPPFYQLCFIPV
CYP2C19 act: increases human CYP2C19 enzyme activity. P33261. recombinant CYP2C19, luciferin-H EGE luminescence; active compounds read high; 0 = fully inhibited enzyme, 1 = untreated enzyme. activation factor at 5 µM. 96,000 tested, under 10 active;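 active = activation factor of at least 2 at 5 µM in the primary screen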
PostGolgi yeast: growth inhibition of a yeast mutant, post-Golgi transport screen | post-Golgi transport phenotypic cell assay | inhibition, % at 10 µM | hit rate 0.9% among 98,000 | AID 739;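 note: yeast cells grown in 1536-well plates; yeast grown about 18 h at 30C before absorbance read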
PostGolgi ctrl: growth of the yeast control strain, post-Golgi counter-screen; efflux-deficient yeast background strain, growth absorbance A615, 16 h; inhibition, % at 10 µM; hit rate 5% among 98,000; AID 738
CYP2C9 activ: CYP2C9 (human) activation; recombinant CYP2C9, luciferin-H conversion, luminescence; active compounds read high; factor 1 = untreated enzyme, 0 = blocked; hit rate 1.4% among 96,000; P11712; activation factor at 5 µM;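 active = activation factor of 2 or more for CYP2C9 at a 5 µM dose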
Large screens that a line does not name were inactive. Cut-off read from the data, not from the text of the source, unless noted: active = inhibition above about 30%; inactive = the rest.

CC1(C)Cc2c(c(N3CCOCC3)nc3sc4c(NCc5ccco5)nnnc4c23)CS1	CYP2C19 inhib 61.4, CYP2C9 inh 93.4
Cc1c(Cl)c(C(=O)N2CCCc3ccccc32)nn1C	none
O=[N+]([O-])c1cc(C(F)(F)F)ccc1N/N=C/c1cc2ccccc2nc1Cl	PostGolgi yeast 44.1
COC(=O)c1ccc(N2C(=O)CC(NCc3ccccc3)C2=O)cc1 (centres undefined)	none
Cc1c(Cl)cccc1N(CC(=O)N1CCCCCC1)S(C)(=O)=O	none
CCC1CCCCN1C(=O)N[C@@H](Cc1ccccc1)C(=O)O (some centres undefined)	none
CCOC(=O)CNC(=O)c1cn(CC)c(=O)c2cc(OC)c(OC)cc12	none
Cc1ccccc1NC(=O)Cn1nc(-c2ccccc2)nc1-c1ccccc1	CYP2C9 inh 55.7
CC(=O)NC1CC2CCCC(C1)N2S(=O)(=O)c1cccc(F)c1 (centres undefined)	none
O=C(CSc1nnc(-c2ccccn2)n1Cc1ccccc1)N1CCCC1	none
Fc1ccccc1CSc1nnnn1-c1ccc2c(c1)OCO2	CYP2C19 inhib 92
CC(C)(C)n1ncc2c(=O)n(CC(=O)NCc3ccccc3Cl)cnc21	none
COc1ccc(Nc2nc(C(=O)NCCCN3CCOCC3)cs2)cc1	none
COc1cccc(NC(C)C(=O)N2CC(C)OC(C)C2)c1 (centres undefined)	none
COC(=O)CNc1nc(-c2cccnc2)nc2ccccc12	CYP2C9 inh 56
Nc1nc2n(n1)C(c1ccccc1)CC(c1ccc(F)cc1)N2 (centres undefined)	CYP2C19 inhib 97.8, CYP2C9 inh 93.3
O=S(=O)(c1cc(F)cc(F)c1)N1CCN(c2ncccn2)CC1	CYP2C19 inhib 72
CC(NC(=O)CCSc1nc(-c2ccco2)cc(C(F)(F)F)n1)c1ccccc1 (centres undefined)	CYP2C19 inhib 53
COc1ccc(OC)c(S(=O)(=O)N(C)CC(=O)N2CCN(c3cccc(Cl)c3)CC2)c1	CYP2C19 inhib 84.9, CYP2C9 inh 91.8
O=C(O)c1ccc(Cl)c(NC(=O)C2CCCN2S(=O)(=O)c2cccc3nsnc23)c1 (centres undefined)	none
C=CCNC(=O)c1ccccc1NC(=O)c1ccc(Cl)c(S(=O)(=O)Nc2ccccc2)c1	CYP2C19 inhib 61.5, CYP2C9 inh 62.0
CC(=O)c1ccc(N2CCN(C(=O)COc3ccc(F)cc3)CC2)c(F)c1	CYP2C19 inhib 53
COc1ccc(CC(=O)Nc2cccc(-c3nnc(-c4ccccc4)o3)c2)cc1OC	CYP2C19 inhib 85, CYP2C9 inh 78
CCC(Sc1nc2c(c(=O)n1CC)SC(C)C2)C(=O)OC (centres undefined)	CYP2C9 inh 55.5
C=CCOC(=O)C1=C(C)Nc2nc3ccccc3n2C1c1ccncc1 (centres undefined)	CYP2C19 inhib 62, CYP2C9 inh 58
Cc1sc2nc(CN3CCOCC3)nc(Oc3ccc(NC(=O)c4ccco4)cc3)c2c1C	none (no result: CYP2C19 inhib, CYP2C9 inh, CYP2C19 act, CYP2C9 activ)
CN(C)c1ccc(C(=O)OCc2ccc(Br)cc2)cc1	none
COC(=O)C(NNc1ccccc1C)(NC(=O)c1ccc(F)cc1)C(F)(F)F (centres undefined)	CYP2C19 inhib 79, CYP2C9 inh 54
Cc1ccc(-c2noc(CCC(=O)Nc3ccc(C)cn3)n2)cc1	none
Cc1ccc(CCNC(=O)Cn2cccc2)cc1	CYP2C19 inhib 76
CNS(=O)(=O)c1cccc(C(=O)Nc2cccnc2)c1	PostGolgi ctrl 34
Cc1ccc(S(=O)(=O)Nc2cc(C)nn2-c2ccccc2)cc1	CYP2C9 inh 100 (no result: PostGolgi yeast, PostGolgi ctrl)
COc1ccc(CCNC(=O)CN2CCN(Cc3ccc(F)cc3)C2=O)cc1OC	none
COc1ccc(/C=C2\C(=O)NCC(=O)N2Cc2ccccc2)cc1	CYP2C19 inhib 65, CYP2C9 inh 53
Cc1cccc(NCc2ccccc2O)n1	none
CCOC(=O)c1c(CNCCN(CC)CC)n(C)c2cc(Br)c(OC)cc12	none
CCn1c(=O)cc(OCC(=O)N2CCCC2)c2ccccc21	none
O=C(c1cn(CC(=O)N2CCCC2)c2ccccc12)C1CCCCC1	CYP2C19 inhib 54, CYP2C9 inh 50
CCn1c(SCC(=O)Nc2ccc3c(c2)OCO3)nc2c(c1=O)SC(C)C2 (centres undefined)	CYP2C19 inhib 69.0, CYP2C9 inh 83.6, PostGolgi ctrl 74.5
COc1ccc(C(=O)Cn2nnc(-c3ccccc3NC(=O)C(F)(F)F)n2)cc1	none
O=C(Nc1ccccc1)N(C1=NCCCCS1)c1cccc2ccccc12	CYP2C19 inhib 61.3
COc1ccc(OC)c(S(=O)(=O)NC2CCCCC2)c1	none
COc1ccc(Nc2nc(Nc3ccc(OC)cc3)nc(-n3[nH]c(=O)c(C)c3C)n2)cc1	none
Nc1nnc(CC(=O)N2CCCCC2)s1	none
Cc1ccc(N2C(=O)CSC2c2ccc3c(c2)OCO3)cc1 (centres undefined)	CYP2C19 inhib 100.3, CYP2C9 inh 68.6
COc1ccccc1NC(=O)Cc1csc(N)n1	none
CC(c1ccccc1)N1CC(C(=O)N2CCN(c3ccccc3)CC2)CC1=O (centres undefined)	none
C=CCn1c(SCC(=O)N2CCOCC2)nc(O)c(Cc2ccccc2)c1=O	none
O=C(OCCN1C(=O)c2ccccc2C1=O)c1ccc(S(=O)(=O)N2CCCCCC2)cc1	CYP2C9 inh 82
COC(=O)c1cn(CCOc2ccccc2F)c2ccccc12	CYP2C19 inhib 98, CYP2C9 inh 99
CCn1c(C)c(C)c2cc(C(=O)Nc3cccc(Cl)c3)ccc21	CYP2C9 activ 2.4
COc1cccc(NC(=O)Cc2ccccc2)c1	CYP2C19 inhib 94.0
COc1cc(NC(=O)c2ccc3c(c2)OCO3)ccc1NC(=O)C(C)C	none
CCOC(=O)C1CCCN(S(=O)(=O)c2cn(C)c(=O)n(C)c2=O)C1 (centres undefined)	CYP2C19 inhib 78.5
COc1cc(OC)c(C2=NOC(C(=O)O)C2)cc1Cl (centres undefined)	none
O=C(CSc1nc(O)c(C2CCCCC2)c(=O)[nH]1)Nc1ccc(Cl)cc1	CYP2C9 inh 66
Clc1ccc(-c2nc3ncccn3c2Nc2ccc3c(c2)OCCO3)cc1	none
COc1ccc(C2c3c(oc4ccccc4c3=O)C(=O)N2Cc2ccncc2)cc1 (centres undefined)	CYP2C9 inh 59
O=C(CSc1nnc(Cn2c(=O)sc3ccccc32)n1CCc1ccccc1)N1CCOCC1	none
CCn1c(SCC(=O)N2CCc3ccccc3C2)nc2c1c(=O)n(C)c(=O)n2C	none
Cc1ccc2c(CN3C(=O)NC4(CCCCC4)C3=O)cc(=O)oc2c1C	none
Cc1cc(C)c(NC(=O)CSc2nnc(Cc3cccn3C)n2-c2ccc(F)cc2)c(C)c1	none
CCC(CC)NC(=O)COC(=O)c1ccc(NS(=O)(=O)c2ccc3c(c2)OCCO3)cc1	CYP2C19 inhib 84, CYP2C9 inh 99
C=CCNC1=C(Cl)C(=O)N(c2ccccc2Cl)C1=O	CYP2C19 inhib 68, PostGolgi ctrl 34
CCCCn1c(C)cc(C)c(S(=O)(=O)c2ccccc2C)c1=O	CYP2C19 inhib 53.3
CCC(=O)N1CCc2cc(Br)cc(S(=O)(=O)NCc3ccco3)c21	CYP2C19 inhib 53
CN(C)/C=N/c1c(C#N)cnn1-c1ncnc2sc(-c3ccccc3)cc12	CYP2C19 inhib 86.7, CYP2C9 inh 91.7
Cn1c(C(=O)NC2CC2)cc2c(=O)n(C)c3ccccc3c21	none
